The supplement of paper PMC11001985

compound: C#CCNC(=O)CCSSCCC(=O)NCCc1ccc(C=O)c(C=O)c1; assay: lysine labeling ratio R10:1 (500 µM / 50 µM probe), SILAC-ABPP in living cells; higher = lower intrinsic lysine reactivity toward the probe, active = 2 or less; conditions: HeLa; probe concentrations 500 vs 50 µM
Procedure, shortened: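 Each lysine carries an R value: the filtered median of MS1 peptide ratios of high probe to low probe, with the median then taken over forward and reverse replicates. These came from living SILAC light and heavy HeLa cells in PBS at room temperature labelled with an alkyne-tagged, disulfide-linked lysine probe at 500 µM or 50 µM, in forward and reverse swaps. The lysates were mixed, clicked to biotin-azide, trypsin-digested, captured on neutravidin, released by DTT, alkylated and run by LC-MS/MS on a TIMS-TOF Pro. The highest value allowed is 20.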

UniProt Q15149, sequence (Q15149 whole entry): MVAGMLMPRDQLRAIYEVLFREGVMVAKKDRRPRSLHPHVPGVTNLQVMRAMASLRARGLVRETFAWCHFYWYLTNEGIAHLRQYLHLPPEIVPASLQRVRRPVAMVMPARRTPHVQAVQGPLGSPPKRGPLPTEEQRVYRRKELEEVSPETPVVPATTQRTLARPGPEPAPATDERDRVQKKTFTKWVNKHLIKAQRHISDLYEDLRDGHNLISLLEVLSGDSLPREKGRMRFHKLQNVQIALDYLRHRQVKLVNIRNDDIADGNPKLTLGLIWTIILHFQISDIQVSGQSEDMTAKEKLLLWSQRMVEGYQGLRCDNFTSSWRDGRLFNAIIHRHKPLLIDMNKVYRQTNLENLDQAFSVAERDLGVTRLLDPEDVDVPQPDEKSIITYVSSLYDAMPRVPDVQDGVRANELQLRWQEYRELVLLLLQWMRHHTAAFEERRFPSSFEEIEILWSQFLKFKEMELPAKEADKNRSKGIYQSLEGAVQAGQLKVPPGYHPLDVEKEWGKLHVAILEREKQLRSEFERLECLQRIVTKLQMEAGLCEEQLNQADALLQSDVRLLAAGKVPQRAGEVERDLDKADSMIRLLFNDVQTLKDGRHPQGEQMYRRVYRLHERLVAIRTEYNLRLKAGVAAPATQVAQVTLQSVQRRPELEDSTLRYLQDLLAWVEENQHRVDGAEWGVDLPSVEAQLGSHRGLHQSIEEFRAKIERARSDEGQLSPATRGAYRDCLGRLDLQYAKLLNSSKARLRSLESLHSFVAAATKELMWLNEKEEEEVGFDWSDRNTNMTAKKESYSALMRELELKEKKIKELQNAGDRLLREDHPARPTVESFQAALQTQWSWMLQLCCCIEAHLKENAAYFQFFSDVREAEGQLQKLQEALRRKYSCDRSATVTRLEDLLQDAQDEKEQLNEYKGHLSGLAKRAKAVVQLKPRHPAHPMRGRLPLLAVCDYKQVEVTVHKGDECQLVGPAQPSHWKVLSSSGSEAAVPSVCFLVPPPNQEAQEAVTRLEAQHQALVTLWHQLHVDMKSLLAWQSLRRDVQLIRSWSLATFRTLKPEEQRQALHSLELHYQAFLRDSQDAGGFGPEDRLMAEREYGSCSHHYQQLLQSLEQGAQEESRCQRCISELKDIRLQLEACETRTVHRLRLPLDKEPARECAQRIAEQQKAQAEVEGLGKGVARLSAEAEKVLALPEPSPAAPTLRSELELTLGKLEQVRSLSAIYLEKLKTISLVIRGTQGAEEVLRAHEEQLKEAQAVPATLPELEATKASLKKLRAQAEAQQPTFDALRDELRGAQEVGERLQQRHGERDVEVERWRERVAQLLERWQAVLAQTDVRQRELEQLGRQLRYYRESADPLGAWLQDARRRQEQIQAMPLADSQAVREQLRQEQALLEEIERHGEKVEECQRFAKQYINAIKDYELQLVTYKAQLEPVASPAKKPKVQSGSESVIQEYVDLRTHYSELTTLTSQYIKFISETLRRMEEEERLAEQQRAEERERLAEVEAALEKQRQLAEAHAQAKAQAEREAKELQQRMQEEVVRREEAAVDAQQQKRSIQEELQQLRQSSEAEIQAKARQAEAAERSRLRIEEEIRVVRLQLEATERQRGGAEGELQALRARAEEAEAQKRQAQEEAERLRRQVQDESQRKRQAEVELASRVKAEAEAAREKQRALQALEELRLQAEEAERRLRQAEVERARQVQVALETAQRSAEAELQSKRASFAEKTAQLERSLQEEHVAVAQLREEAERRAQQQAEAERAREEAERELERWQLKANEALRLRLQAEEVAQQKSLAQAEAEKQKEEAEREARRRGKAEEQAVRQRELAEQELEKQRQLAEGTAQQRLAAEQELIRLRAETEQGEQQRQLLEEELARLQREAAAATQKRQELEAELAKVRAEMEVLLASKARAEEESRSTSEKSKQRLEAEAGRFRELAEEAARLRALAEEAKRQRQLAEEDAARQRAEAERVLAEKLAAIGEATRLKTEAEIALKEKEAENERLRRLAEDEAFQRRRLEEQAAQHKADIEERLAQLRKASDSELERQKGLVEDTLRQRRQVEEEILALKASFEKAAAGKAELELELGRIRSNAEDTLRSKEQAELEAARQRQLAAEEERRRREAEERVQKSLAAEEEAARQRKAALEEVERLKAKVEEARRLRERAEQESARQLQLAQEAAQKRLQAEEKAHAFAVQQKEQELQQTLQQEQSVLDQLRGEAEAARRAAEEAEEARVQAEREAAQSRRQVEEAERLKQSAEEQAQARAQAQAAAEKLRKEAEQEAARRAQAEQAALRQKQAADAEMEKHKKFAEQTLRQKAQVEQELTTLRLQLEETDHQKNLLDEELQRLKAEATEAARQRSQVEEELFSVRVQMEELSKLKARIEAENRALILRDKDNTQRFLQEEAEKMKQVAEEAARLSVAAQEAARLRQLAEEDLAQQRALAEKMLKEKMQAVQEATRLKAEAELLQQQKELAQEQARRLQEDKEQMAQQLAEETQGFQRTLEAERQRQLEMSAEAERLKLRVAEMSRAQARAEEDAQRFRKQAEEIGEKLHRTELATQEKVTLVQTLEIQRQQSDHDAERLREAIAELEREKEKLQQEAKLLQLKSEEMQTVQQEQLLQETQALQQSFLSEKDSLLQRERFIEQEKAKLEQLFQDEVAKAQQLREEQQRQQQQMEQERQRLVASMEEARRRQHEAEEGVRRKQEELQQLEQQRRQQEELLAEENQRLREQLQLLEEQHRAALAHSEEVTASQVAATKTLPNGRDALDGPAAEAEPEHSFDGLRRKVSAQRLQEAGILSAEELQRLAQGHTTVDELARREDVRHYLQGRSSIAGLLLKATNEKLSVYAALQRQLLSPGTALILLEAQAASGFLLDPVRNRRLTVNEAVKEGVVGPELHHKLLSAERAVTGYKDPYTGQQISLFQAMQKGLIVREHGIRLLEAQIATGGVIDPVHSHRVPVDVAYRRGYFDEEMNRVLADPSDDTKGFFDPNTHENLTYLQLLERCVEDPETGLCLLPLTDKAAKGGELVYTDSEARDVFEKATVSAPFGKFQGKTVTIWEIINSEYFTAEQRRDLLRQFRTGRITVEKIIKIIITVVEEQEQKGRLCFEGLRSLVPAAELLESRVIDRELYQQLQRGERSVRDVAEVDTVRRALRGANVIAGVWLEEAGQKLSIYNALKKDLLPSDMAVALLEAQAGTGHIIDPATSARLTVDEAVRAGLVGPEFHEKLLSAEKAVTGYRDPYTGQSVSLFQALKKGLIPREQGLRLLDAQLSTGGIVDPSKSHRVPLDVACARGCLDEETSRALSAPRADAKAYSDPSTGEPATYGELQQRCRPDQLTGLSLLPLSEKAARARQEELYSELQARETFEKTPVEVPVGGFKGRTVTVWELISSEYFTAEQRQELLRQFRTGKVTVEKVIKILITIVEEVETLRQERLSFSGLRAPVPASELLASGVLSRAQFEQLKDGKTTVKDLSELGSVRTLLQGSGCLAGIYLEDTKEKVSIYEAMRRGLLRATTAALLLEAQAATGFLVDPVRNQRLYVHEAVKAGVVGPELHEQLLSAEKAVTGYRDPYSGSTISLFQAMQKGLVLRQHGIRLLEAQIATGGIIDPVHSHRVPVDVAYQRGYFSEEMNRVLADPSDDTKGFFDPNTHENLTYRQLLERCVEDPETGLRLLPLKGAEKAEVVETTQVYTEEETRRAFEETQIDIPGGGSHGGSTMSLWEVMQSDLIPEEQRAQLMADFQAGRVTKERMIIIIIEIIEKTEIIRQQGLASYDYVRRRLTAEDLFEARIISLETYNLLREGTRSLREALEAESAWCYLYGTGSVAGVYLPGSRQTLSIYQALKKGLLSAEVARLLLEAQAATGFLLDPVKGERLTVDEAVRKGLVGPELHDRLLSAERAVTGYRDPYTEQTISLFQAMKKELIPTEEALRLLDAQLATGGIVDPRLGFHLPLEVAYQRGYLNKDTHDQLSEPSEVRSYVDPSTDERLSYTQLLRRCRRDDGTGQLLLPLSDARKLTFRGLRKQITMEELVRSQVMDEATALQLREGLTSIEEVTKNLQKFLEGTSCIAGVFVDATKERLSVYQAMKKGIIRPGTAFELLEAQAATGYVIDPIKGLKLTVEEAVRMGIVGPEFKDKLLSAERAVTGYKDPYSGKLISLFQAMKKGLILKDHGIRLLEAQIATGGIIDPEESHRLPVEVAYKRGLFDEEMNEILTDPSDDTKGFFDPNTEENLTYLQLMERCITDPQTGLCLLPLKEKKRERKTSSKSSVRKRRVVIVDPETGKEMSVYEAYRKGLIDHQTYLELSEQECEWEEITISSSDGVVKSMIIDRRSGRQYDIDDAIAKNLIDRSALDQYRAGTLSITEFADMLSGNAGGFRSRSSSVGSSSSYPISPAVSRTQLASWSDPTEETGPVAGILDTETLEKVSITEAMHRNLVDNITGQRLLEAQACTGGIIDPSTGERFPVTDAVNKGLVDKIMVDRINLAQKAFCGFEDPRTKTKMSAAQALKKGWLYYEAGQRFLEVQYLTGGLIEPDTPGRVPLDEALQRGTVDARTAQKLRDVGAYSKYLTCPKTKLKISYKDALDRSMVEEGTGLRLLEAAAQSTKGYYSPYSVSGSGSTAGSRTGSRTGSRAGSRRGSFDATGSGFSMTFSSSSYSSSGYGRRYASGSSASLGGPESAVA
UniProt P06858, sequence (P06858 whole entry): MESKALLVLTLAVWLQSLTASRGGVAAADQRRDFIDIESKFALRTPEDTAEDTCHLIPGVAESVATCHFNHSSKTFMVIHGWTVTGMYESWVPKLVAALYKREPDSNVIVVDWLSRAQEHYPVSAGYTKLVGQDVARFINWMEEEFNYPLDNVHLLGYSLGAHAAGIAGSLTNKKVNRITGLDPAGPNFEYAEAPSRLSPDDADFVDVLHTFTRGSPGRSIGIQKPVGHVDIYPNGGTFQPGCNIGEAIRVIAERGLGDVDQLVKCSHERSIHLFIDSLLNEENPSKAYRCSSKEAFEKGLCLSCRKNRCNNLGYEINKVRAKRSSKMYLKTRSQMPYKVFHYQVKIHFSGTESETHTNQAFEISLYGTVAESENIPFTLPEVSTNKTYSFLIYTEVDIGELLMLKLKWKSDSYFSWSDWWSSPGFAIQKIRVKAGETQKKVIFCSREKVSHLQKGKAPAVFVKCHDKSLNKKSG

Row | Target | lysine labeling ratio R10:1
1 | GPI (lysine site: K454) (UniProt P06744) | 2.77 (inactive)
2 | UniProt Q16363 (lysine site: K518) | 2.09 (inactive)
3 | PAFAH1B1 (lysine site: K54) (UniProt P43034) | 3.44 (inactive)
4 | GPI (lysine site: K89) (UniProt P06744) | 1.12 (active)
5 | UniProt Q15149 (lysine site: K2129) | 3.49 (inactive)
6 | FLNB (lysine site: K2088) (UniProt O75369) | 2.27 (inactive)
7 | IGF2R (lysine site: K2338) (UniProt P11717) | 1.29 (active)
8 | UniProt Q13765 (lysine site: K82) | 3.23 (inactive)
9 | UniProt Q9BZM4 (lysine site: K192) | 1.43 (active)
10 | CCT4 (lysine site: K42) (UniProt P50991) | 4.65 (inactive)
11 | TLN1 (lysine site: K138) (UniProt Q9Y490) | 1.21 (active)
12 | PRDX1 (lysine site: K197) (UniProt Q06830) | 2.6 (inactive)
13 | ITGB1 (lysine site: K163) (UniProt P05556) | 2.37 (inactive)
14 | GAPDH (lysine site: K117) (UniProt P04406) | 3.17 (inactive)
15 | SUB1 (lysine site: K80) (UniProt P53999) | 1.69 (active)
16 | SEMA3C (lysine site: K163) (UniProt Q99985) | 3.6 (inactive)
17 | UniProt Q15149 (lysine site: K2318) | 4.26 (inactive)
18 | IARS (lysine site: K382) (UniProt P41252) | 3.02 (inactive)
19 | LPL (lysine site: K129) (UniProt P06858) | 1.65 (active)
20 | UniProt P62263 (lysine site: K125) | 5.61 (inactive)

Row | Target | lysine labeling ratio R10:1
21 | CDCP1 (lysine site: K413) (UniProt Q9H5V8) | 1.38 (active)
22 | LAMA5 (lysine site: K2451) (UniProt O15230) | 3.17 (inactive)
23 | AHCY (lysine site: K204) (UniProt P23526) | 1.25 (active)
24 | CCT6A (lysine site: K199) (UniProt P40227) | 0.593 (active)
25 | CKAP4 (lysine site: K339) (UniProt Q07065) | 1.14 (active)
26 | FLNB (lysine site: K409) (UniProt O75369) | 2.05 (inactive)
27 | EGFR (lysine site: K212) (UniProt P00533) | 2.63 (inactive)
28 | UniProt Q15149 (lysine site: K2037) | 1.95 (active)
29 | NRP1 (lysine site: K504) (UniProt O14786) | 6.03 (inactive)
30 | IGSF8 (lysine site: K194) (UniProt Q969P0) | 1 (active)
31 | ITGA2 (lysine site: K261) (UniProt P17301) | 1.26 (active)
32 | CCT5 (lysine site: K392) (UniProt P48643) | 2.73 (inactive)
33 | VIM (lysine site: K334) (UniProt P08670) | 5.58 (inactive)
34 | HNRNPA2B1 (lysine site: K173) (UniProt P22626) | 7.67 (inactive)
35 | ENO1 (lysine site: K420) (UniProt P06733) | 2.65 (inactive)
36 | FKBP4 (lysine site: K181) (UniProt Q02790) | 1.43 (active)
37 | OSBPL5 (lysine site: K446) (UniProt Q9H0X9) | 1.7 (active)
38 | SPTBN2 (lysine site: K1874) (UniProt O15020) | 5.9 (inactive)
39 | CPM (lysine site: K338) (UniProt P14384) | 4.51 (inactive)
40 | UniProt P46781 (lysine site: K180) | 2.7 (inactive)
